Measurements published in PubChem BioAssay (Tox21).
Values joined by “and” are separate entries in the source; they are usually repeats but may differ in a detail not shown here. Equal entries are not always repeated. Inconclusive results are not listed. Entries that show only a call come without a potency. Some compounds were tested as several samples or in several runs, with calls that do not always agree. Active and inactive are the calls of the source. Unless noted, calls follow the shape of the dose curve; as a rule, active = well fitted curve in the direction sought with a large enough effect in the repeat runs; inconclusive = weak or mixed curves; inactive = no such curve, though single readings can be large; an effect the other way counts as inactive or inconclusive.

How the values were obtained:
[1] = qHTS assay to identify aromatase inhibitors - cell viability counter screen (AID 743084);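 also: cells stimulated with testosterone during compound exposure; nearly all actives have a fitted effect of over 55% in size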
[2] = target: Aryl hydrocarbon receptor (Homo sapiens) (UniProt P35869); assay: qHTS assay to identify small molecule that activate the aryl hydrocarbon receptor (AhR) signaling pathway (AID 743085); also: nearly all actives have a fitted effect of over 15% in size; also: potency is read from the fitted curve at half-maximal effect;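 as to activation: HG2L7.5c1 human HepG2 liver cells with stably integrated DRE-driven firefly reporter; series mostly up to about 70 µM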
Chain of Aryl hydrocarbon receptor (Homo sapiens) (P35869 whole entry, looked up): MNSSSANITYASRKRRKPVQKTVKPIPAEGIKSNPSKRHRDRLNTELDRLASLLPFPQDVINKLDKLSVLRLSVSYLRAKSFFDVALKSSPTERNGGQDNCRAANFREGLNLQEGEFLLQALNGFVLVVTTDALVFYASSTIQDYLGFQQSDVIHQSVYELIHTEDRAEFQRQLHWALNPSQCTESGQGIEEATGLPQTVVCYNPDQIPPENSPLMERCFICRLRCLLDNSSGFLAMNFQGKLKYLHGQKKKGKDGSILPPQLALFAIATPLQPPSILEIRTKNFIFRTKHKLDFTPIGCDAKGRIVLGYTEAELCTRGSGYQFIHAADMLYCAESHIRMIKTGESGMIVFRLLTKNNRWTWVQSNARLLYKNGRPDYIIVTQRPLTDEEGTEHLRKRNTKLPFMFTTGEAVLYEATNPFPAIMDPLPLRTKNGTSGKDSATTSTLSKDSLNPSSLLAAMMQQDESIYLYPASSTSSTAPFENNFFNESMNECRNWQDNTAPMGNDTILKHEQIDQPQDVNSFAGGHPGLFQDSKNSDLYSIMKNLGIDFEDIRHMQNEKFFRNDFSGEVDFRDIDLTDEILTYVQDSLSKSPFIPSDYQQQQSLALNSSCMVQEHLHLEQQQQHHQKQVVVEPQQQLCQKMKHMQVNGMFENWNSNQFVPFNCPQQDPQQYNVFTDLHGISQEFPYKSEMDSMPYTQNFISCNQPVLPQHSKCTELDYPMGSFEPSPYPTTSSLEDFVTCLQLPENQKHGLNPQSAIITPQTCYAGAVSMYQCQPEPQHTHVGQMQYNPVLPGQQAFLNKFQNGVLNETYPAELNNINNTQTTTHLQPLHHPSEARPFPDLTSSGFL
Procedure, shortened: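 Compounds were tested in HepG2 hepatocellular carcinoma cells harbouring a stably integrated luciferase gene under control of 20 DREs. Increased reporter signal after 24 h treatment at 37C was taken as AhR activation.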

[3] = qHTS assay to identify small molecule that activate the aryl hydrocarbon receptor (AhR) signaling pathway - cell viability counter screen (AID 743086);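 also: HepG2 liver cells carrying the AhR DRE luciferase reporter; series mostly up to about 70 µM; nearly all actives have a fitted effect of over 45% in size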
Procedure, shortened: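 HepG2-AhR-luc (HG2L7.5c1) cells, 4000/well, treated 24 h at 37 C with compound; viability measured as CellTiter-Fluor fluorescence after 30 min in the same wells as the luciferase read.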

[4] = target: Peroxisome proliferator-activated receptor gamma (Homo sapiens) (UniProt P37231); assay: qHTS assay to identify small molecule agonists of the peroxisome proliferator-activated receptor gamma (PPARg) signaling pathway (AID 743094; active = well fitted activation curve with a large enough effect in the signal ratio in the repeat runs, not every such curve was filed as active; the % refers to the signal ratio)
Chain of Peroxisome proliferator-activated receptor gamma (Homo sapiens) (P37231 whole entry, looked up): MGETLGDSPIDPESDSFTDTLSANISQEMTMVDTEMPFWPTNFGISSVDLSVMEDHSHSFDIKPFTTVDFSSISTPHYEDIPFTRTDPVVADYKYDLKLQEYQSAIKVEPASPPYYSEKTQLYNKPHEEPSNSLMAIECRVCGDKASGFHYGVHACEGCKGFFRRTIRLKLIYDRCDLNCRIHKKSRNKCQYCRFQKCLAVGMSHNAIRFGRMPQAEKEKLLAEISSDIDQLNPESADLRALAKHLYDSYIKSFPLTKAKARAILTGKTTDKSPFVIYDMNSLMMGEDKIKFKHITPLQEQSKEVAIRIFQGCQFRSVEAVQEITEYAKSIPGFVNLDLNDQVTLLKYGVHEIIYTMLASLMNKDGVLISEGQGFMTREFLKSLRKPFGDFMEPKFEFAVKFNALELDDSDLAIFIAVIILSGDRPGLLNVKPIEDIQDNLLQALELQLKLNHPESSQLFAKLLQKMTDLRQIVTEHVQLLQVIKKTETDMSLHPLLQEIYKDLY
Procedure, shortened: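 Beta-lactamase FRET fluorescence was the read-out after a 1 h room-temperature substrate step, following 17 h compound treatment at 37C of HEK293H cells expressing a UAS-driven bla reporter responsive to PPARg.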

[5] = target: Peroxisome proliferator-activated receptor gamma (Homo sapiens) (UniProt P37231); assay: qHTS assay to identify small molecule antagonists of the peroxisome proliferator-activated receptor gamma (PPARg) signaling pathway (AID 743191; calls by dose curve; also: series mostly up to about 63 µM; nearly all actives have a fitted effect of over 30% in size)
Procedure, shortened: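 GeneBLAzer PPARg UAS-bla HEK293H cells, 5 h post-plating, exposed to compounds 17 h at 37C. LiveBLAzer B/G FRET substrate added for 1 h at room temperature; beta-lactamase reporter read by fluorescence intensity.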

[6] = qHTS assay to identify small molecule antagonists of the peroxisome proliferator-activated receptor gamma (PPARg) signaling pathway - cell viability counter screen (AID 743194); also: nearly all actives have a fitted effect of over 55% in size
Procedure, shortened: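 Cytotoxicity counter screen in PPARg-bla HEK293H cells, same wells as reporter assay. Compounds plus 50 nM rosiglitazone (final) for 17 h at 37 C, then viability read by CellTiter-Glo luminescence.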

[7] = qHTS assay for small molecule agonists of the antioxidant response element (ARE) signaling pathway (AID 743202; active = well fitted activation curve with a large enough effect in the signal ratio in the repeat runs, not every such curve was filed as active; the % refers to the signal ratio; also: potency is read from the fitted curve at half-maximal effect)
Procedure, shortened: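 Agonist mode reporter screen: HepG2 cells with ARE-controlled beta-lactamase are incubated with test compounds for 16 h at 37 C, and beta-lactamase activity is measured as fluorescence of cleaved B/G FRET substrate.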

[8] = qHTS assay for small molecule agonists of the antioxidant response element (ARE) signaling pathway - cell viability counter screen (AID 743203; calls by dose curve; also: nearly all actives have a fitted effect of over 55% in size)
Procedure, shortened: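 HepG2 cells carrying ARE-driven beta-lactamase; 2,000 cells/well; 5 hrs plating; compound pinned from DMSO; 16 hrs 37C/5% CO2; CellTiter-Glo added; 30 min RT; luminescence.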

[9] = qHTS assay for small molecule activators of the heat shock response signaling pathway - cell viability counter screen (AID 743209); also: nearly all actives have a fitted effect of over 50% in size
Procedure, shortened: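 Luminescence from CellTiter-Glo, added after the beta-lactamase FRET read, gave the viability signal. Cells were HSE-bla HeLa treated with DMSO-dissolved compounds for 5 h at 37 C following overnight plating.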

[10] = qHTS assay for small molecule activators of the heat shock response signaling pathway (AID 743210; active = well fitted activation curve with a large enough effect in the signal ratio in the repeat runs, with a control signal flat, not every such curve was filed as active; the % refers to the signal ratio;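 also: HeLa cells with beta-lactamase reporter driven by heat shock elements; series mostly up to about 63 µM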)
Procedure, shortened: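 Quantitative high-throughput format using an engineered HeLa line in which heat shock response elements drive beta-lactamase; after 5 h with compound, cells received a B/G FRET substrate and fluorescence was read.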

[11] = qHTS assay to identify small molecule agonists of the peroxisome proliferator-activated receptor delta (PPARd) signaling pathway - cell viability counter screen (AID 743211); also: nearly all actives have a fitted effect of over 55% in size
Procedure, shortened: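 Counter screen for cytotoxicity run in parallel with the PPARd reporter screen. Beta-lactamase reporter HEK293H cells exposed to compounds 17 h; ATP-based CellTiter-Glo luminescence quantified viability.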

[12] = qHTS assay to identify small molecule antagonists of the peroxisome proliferator-activated receptor delta (PPARd) signaling pathway - cell viability counter screen (AID 743213); also: nearly all actives have a fitted effect of over 50% in size
Procedure, shortened: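 PPARd-bla HEK293H cells (3000/well) got compound plus 300 nM L165041 agonist for 17 h at 37 C. Viability in the same wells came from CellTiter-Glo luminescence after 30 min at room temperature.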

[13] = target: Bile acid receptor (Homo sapiens) (UniProt Q96RI1); assay: qHTS assay to identify small molecule antagonists of the farnesoid-X-receptor (FXR) signaling pathway (AID 743217; active = well fitted inhibition curve with a large enough effect in the signal ratio in the repeat runs, not every such curve was filed as active; the % refers to the signal ratio)
Chain of Bile acid receptor (Homo sapiens) (Q96RI1 whole entry, looked up): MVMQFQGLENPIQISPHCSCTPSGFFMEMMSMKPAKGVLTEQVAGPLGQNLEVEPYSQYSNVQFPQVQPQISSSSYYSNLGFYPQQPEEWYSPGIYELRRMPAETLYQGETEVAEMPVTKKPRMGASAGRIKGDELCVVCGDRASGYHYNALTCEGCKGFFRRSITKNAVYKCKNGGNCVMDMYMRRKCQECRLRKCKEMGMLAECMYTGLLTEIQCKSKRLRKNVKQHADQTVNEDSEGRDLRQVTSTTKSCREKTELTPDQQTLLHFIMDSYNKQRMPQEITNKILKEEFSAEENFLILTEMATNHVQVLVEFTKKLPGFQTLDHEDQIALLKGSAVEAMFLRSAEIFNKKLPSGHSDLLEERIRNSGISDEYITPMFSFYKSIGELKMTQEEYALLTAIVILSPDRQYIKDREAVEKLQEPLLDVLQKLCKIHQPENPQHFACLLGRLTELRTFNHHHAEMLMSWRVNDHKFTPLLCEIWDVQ
Procedure, shortened: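 HEK 293T FXR-UAS-bla, 5000 cells/well; compound + CDCA 50 uM final; 16 h, 37 °C; B/G FRET substrate 2 h RT; fluorescence.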

[14] = qHTS assay to identify small molecule agonists of the farnesoid-X-receptor (FXR) signaling pathway - cell viability counter screen (AID 743218); also: nearly all actives have a fitted effect of over 45% in size
Procedure, shortened: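 HEK 293T FXR-bla cells; 5 h pre-incubation, 16 h compound exposure at 37 C; LiveBLAzer substrate 2 h RT, then CellTiter-Glo 30 min RT, luminescence.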

[15] = target: Bile acid receptor (Homo sapiens) (UniProt Q96RI1); assay: qHTS assay to identify small molecule agonists of the farnesoid-X-receptor (FXR) signaling pathway (AID 743220; active = well fitted activation curve with a large enough effect in the signal ratio in the repeat runs, not every such curve was filed as active; the % refers to the signal ratio)
Procedure, shortened: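 Beta-lactamase reporter under UAS control in GeneBLAzer FXR HEK 293T cells (5000/well) measured with LiveBLAzer FRET substrate after 2 h at room temperature. Compound exposure lasted 16 h at 37C.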

[16] = qHTS assay to identify small molecule antagonists of the farnesoid-X-receptor (FXR) signaling pathway - cell viability counter screen (AID 743221; active = well fitted cell-killing curve with a large enough effect in the repeat runs, not every such curve was filed as active; also: nearly all actives have a fitted effect of over 50% in size)
Procedure, shortened: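 Multiplexed counter screen: viability of FXR-bla HEK 293T cells under agonist stimulation by chenodeoxycholic acid (50 uM, final) and test compound for 16 h at 37 C, measured by CellTiter-Glo luminescence in the reporter wells.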

[17] = target: Peroxisome proliferator-activated receptor delta (Homo sapiens) (UniProt Q03181); assay: qHTS assay to identify small molecule agonists of the peroxisome proliferator-activated receptor delta (PPARd) signaling pathway (AID 743212; calls by dose curve)
Chain of Peroxisome proliferator-activated receptor delta (Homo sapiens) (Q03181 whole entry, looked up): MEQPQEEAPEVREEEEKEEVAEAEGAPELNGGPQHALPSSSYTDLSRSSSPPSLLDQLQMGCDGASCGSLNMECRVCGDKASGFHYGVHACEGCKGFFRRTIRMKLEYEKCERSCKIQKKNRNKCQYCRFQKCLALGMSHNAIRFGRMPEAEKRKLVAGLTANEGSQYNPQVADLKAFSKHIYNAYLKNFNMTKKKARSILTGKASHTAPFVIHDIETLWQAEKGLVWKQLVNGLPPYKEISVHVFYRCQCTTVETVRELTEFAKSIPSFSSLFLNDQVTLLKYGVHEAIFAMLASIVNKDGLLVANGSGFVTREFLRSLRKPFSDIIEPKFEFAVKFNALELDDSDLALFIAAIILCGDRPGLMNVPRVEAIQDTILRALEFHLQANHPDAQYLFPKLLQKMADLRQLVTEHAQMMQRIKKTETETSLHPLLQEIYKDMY
Procedure, shortened: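 Quantitative high-throughput agonist screen in a HEK293H beta-lactamase reporter line under UAS control. Compounds in DMSO, at 37 C. Fluorescence read after 2 h with FRET substrate at room temperature.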

[18] = target: Vitamin D3 receptor (Homo sapiens) (UniProt P11473); assay: qHTS assay to identify small molecule antagonists of the vitamin D receptor (VDR) signaling pathway (AID 743223; active = well fitted inhibition curve with a large enough effect in the signal ratio in the repeat runs, not every such curve was filed as active; the % refers to the signal ratio)
Chain of Vitamin D3 receptor (Homo sapiens) (P11473 whole entry, looked up): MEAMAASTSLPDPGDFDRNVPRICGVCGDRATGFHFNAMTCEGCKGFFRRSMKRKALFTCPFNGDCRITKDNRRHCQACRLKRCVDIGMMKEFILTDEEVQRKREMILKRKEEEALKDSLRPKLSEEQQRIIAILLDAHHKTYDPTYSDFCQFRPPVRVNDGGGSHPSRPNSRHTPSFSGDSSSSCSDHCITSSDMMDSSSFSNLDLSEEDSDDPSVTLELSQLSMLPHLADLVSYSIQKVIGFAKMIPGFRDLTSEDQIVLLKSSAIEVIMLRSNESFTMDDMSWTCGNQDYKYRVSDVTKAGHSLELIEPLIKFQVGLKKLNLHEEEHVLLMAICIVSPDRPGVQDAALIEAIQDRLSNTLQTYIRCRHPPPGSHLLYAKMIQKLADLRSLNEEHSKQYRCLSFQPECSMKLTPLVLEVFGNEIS
Procedure, shortened: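 Cells carrying a VDR-driven beta-lactamase reporter (VDR-bla) were co-treated with compound and 3 nM final 1alpha,25-dihydroxyvitamin D3 for 16 h at 37C; reporter activity was measured as FRET substrate fluorescence after 2 h at room temperature.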

[19] = target: Vitamin D3 receptor (Homo sapiens) (UniProt P11473); assay: qHTS assay to identify small molecule agonists of the vitamin D receptor (VDR) signaling pathway (AID 743222; calls by dose curve)
Procedure, shortened: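 VDR-bla cells, 2,000/well; 4 h preincubation 37C; cpd (DMSO) 16 h; LiveBLAzer B/G substrate 2 h RT; fluorescence intensity read.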

[20] = target: Peroxisome proliferator-activated receptor delta (Homo sapiens) (UniProt Q03181); assay: qHTS assay to identify small molecule antagonists of the peroxisome proliferator-activated receptor delta (PPARd) signaling pathway (AID 743215; active = well fitted inhibition curve with a large enough effect in the signal ratio in the repeat runs, not every such curve was filed as active; the % refers to the signal ratio;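 also: cells stimulated with agonist L165041 at 300 nM final during compound exposure; series mostly up to about 62 µM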)
Procedure, shortened: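 Read-out is beta-lactamase FRET fluorescence, measured 2 h after substrate addition at room temperature. Beforehand, UAS-bla HEK293H cells carrying the PPARd reporter were exposed to compounds with L165041 at 300 nM final for 17 h at 37 C.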

SMILES	Potency [1]	Potency [2]	outcome [3]	outcome [4]	outcome [5]	outcome [6]	Potency [7]	outcome [8]	outcome [9]	Potency [10]	outcome [11]	outcome [12]	outcome [13]	Potency [14]	outcome [15]	Potency [16]	outcome [17]	outcome [18]	outcome [19]	Potency [20]
C=CCOC(=O)c1ccccc1C(=O)OCC=C	inactive	inactive	inactive	inactive	inactive	inactive	inactive	inactive	inactive	inactive	inactive	inactive	inactive	inactive	inactive	inactive				
Cc1ccc(N(C)C)cc1	inactive	inactive and 68.6 µM (active)	inactive	inactive	inactive	inactive	inactive	inactive			inactive	inactive		inactive		inactive	inactive	inactive		
Cc1cc(C)c(C)cc1C	inactive	inactive	inactive	inactive	inactive	inactive	inactive	inactive	inactive	inactive	inactive	inactive	inactive	inactive	inactive	inactive	inactive		inactive	
C#C[C@]1(O)CC[C@H]2[C@@H]3CCC4=CC(=O)CC[C@@H]4[C@H]3CC[C@@]21C	inactive	inactive	inactive	inactive	inactive	inactive	24.3 µM (active)	inactive		inactive	inactive	inactive		inactive		inactive	inactive			
O=C(O)c1cc(C(=O)O)cc(S(=O)(=O)O)c1	inactive	inactive	inactive	inactive	inactive	inactive	inactive	inactive	inactive	inactive	inactive	inactive	inactive	inactive	inactive	inactive	inactive	inactive		
O=C(OCCOCCOC(=O)c1ccccc1)c1ccccc1	inactive	inactive	inactive	inactive	inactive		inactive	inactive	inactive	inactive	inactive	inactive	inactive	inactive	inactive	inactive	inactive	inactive		
CCC(O)OCCCOC (configuration not stated)	inactive	inactive	inactive	inactive	inactive	inactive	inactive	inactive	inactive	inactive	inactive	inactive		inactive		inactive	inactive	inactive	inactive	
OCC(CO)(CBr)CBr	inactive	inactive	inactive	inactive	inactive	inactive	inactive	inactive	inactive	inactive	inactive	inactive	inactive	inactive	inactive	inactive	inactive			inactive
